Publication PMC5540273 (PLoS ONE, 2017)

Legend:
Conditions in all cases: concentration: 1 μM, replicates: in singlicate; n = 1
[1] = system: EPHA7
[2] = system: EPHA8
[3] = system: EPHB1
[4] = system: EPHB2
[5] = system: EPHB3
[6] = system: EPHB4
[7] = system: EPHB6
[8] = system: ERBB2
[9] = system: ERBB3
[10] = system: ERBB4
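Also: KINOMEscan kinase panel screen.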

Compound | %Inh [1] | %Inh [2] | %Inh [3] | %Inh [4] | %Inh [5] | %Inh [6] | %Inh [7] | %Inh [8] | %Inh [9] | %Inh [10]
c1ccc(-c2cnc3nccnn23)cc1 [AH20685] | 0% | 5% | 0% | 0% | 1% | 0% | 1% | 0% | 0% | 0%
CC(=O)N1CCN(c2ccc(Nc3nccc(-c4sc(C(C)C)nc4-c4cccc(NS(=O)(=O)c5cccc(Cl)c5)c4)n3)cn2)CC1 [GSK1660437] | 0% | 29% | 21% | 0% | 0% | 0% | 97.7% | 82% | 92% | 40%
COc1cc(Nc2nccc(-c3c(-c4cccc(NC(=O)c5c(F)cccc5F)c4)nn4ccccc34)n2)cc(OC)c1OC [GSK323521] | 15% | 20% | 14% | 9% | 1% | 8% | 71% | 6% | 0% | 12%
Cc1ccc(C(=O)N2CC[C@@H](O)C2)cc1-n1c(C)cc(OCc2ccc(F)cc2F)c(Br)c1=O | 0% | 85% | 84% | 8% | 0% | 0% | 92% | 36% | 0% | 35%
CN1CCN(Cc2cccc(-c3ccc4c(Nc5ccc(Oc6ccccc6)cc5)ccnc4c3)c2)CC1 [GW578342] | 0% | 0% | 25% | 16% | 7% | 10% | 87% | 62% | 99.1% | 55%
Cc1ccc(F)c(C(=O)Nc2cccc(-c3nn4ccccc4c3-c3ccnc(Nc4cccc(F)c4)n3)c2)c1F [GSK361061] | 41% | 53% | 40% | 0% | 9% | 10% | 94.3% | 88% | 25% | 96.4%
Oc1cc(Nc2ccnc3cc(I)ccc23)ccc1F [GW552771] | 0% | 49% | 39% | 14% | 4% | 45% | 24% | 22% | 0% | 36%
CC(=O)Nc1nc2cnc(Nc3cc(NC(=O)c4cccc(C5(C#N)CC5)c4Cl)ccc3C)nc2s1 | 0% | 55% | 10% | 50% | 10% | 34% | 64% | 14% | 7% | 4%
COc1cc(Nc2nccc(-c3c(-c4cccc(NC(=O)c5c(F)cccc5F)c4)nn4ncccc34)n2)cc(OC)c1OC [GSK327238] | 9% | 56% | 35% | 93% | 0% | 15% | 97.4% | 98.6% | 96% | 99.4%
COCCOCCOc1cc2ncc3c4ccc(C#N)cc4[nH]c3c2cc1OC | 11% | 9% | 6% | 23% | 11% | 25% | 56% | 34% | 0% | 0%
